Screening data: PubChem, National Center for Advancing Translational Sciences (NCATS)
Hits are enriched below; roughly 5.9% of the tested compounds scored in any of these assays.
VP16 counter: VP16 counterscreen qHTS for inhibitors of ROR gamma transcriptional activity | Drosophila S2 Gal4-VP16 UAS-luciferase, luminescence, 20 h | Potency, µM (top dose mostly 53.6 µM), for inactives: top-dose activity, negative = inhibition, usual class: inhibitors | 3.5% of 310,000 active;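 also: Gal4-VP16 expression switched on by copper sulfate through the metallothionein promoter; potency is read from the fitted curve at half-maximal effect; nearly all actives have a fitted effect of over 50% in size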
Coupling enz: qHTS Assay for Inhibitors of Fructose-1,6-bisphosphate Aldolase from Giardia Lamblia: Coupling assay counterscreen; coupling enzyme system counterscreen, AmpLite Red fluorescence; activity change, negative = inhibition, % at 58.2 µM, hits read low; 0.67% of 290,000 active; AID 2472, 2010; in the data active = activity change below about -30%
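Counterscreen lacking aldolase: glyceraldehyde-3-phosphate coupling-enzyme reagent preincubated 10 min at RT with compound (at 57.5 uM final), then substrate/coupling system with AmpLite Red added; fluorescence read at 525/598 nm after 20 min RT.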
TrxR1 substrate: qHTS Assay for Substrates of Mammalian Selenoprotein Thioredoxin Reductase 1 (TrxR1): qHTS; 0.01% of 390,000 active; purified TrxR1 substrate turnover, NADPH consumption readout; Thioredoxin reductase 1, cytoplasmic (Rattus norvegicus), O89049; Potency, µM (titrated, usually from 114 µM), for the others: at the top dose activity change, negative = substrate turnover; also: potency is read from the fitted curve at half-maximal effect; nearly all actives have a fitted effect of over 50% in size
Target sequence (O89049 whole entry, looked up): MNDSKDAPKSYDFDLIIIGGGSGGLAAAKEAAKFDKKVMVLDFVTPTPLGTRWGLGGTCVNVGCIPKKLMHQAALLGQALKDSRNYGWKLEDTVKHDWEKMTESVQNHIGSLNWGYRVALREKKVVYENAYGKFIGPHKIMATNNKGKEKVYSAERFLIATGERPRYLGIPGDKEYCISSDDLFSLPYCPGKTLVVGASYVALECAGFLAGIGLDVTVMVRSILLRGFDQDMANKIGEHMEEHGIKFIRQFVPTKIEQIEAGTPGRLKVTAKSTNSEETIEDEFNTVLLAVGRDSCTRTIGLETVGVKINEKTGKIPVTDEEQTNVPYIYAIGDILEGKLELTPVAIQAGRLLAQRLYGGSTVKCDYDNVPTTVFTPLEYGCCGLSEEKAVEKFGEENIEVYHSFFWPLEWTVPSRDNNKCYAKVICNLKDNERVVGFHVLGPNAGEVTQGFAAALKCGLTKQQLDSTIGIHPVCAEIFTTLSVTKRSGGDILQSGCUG
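Rat TrxR1, dispensed at 90 nM, was prereduced with 400 uM NADPH (final) for 5 min at ~22 deg C, then incubated with compound 15 min before 400 uM selenite. A first-read NADPH fluorescence drop versus no-compound background flagged substrates.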
TrxR1 inh: qHTS Assay for Inhibitors of Mammalian Selenoprotein Thioredoxin Reductase 1 (TrxR1): qHTS; Thioredoxin reductase 1, cytoplasmic (Rattus norvegicus), O89049; recombinant rTrxR1, NADPH fluorescence consumption, selenite substrate; Potency, µM (titrated, usually from 114 µM), for inactives: at the top dose activity change, negative = inhibition, most hits filed as inhibitors; 1% of 390,000 active; also: potency is read from the fitted curve at half-maximal effect; nearly all actives have a fitted effect of over 65% in size
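Rat TrxR1 (90 nM in the dispensed reagent) was pre-reduced with 400 uM NADPH for 5 min at room temperature, then incubated with compound for 15 min. After 400 uM selenite was added, NADPH fluorescence (Ex 340/Em 450 nm) was followed for 8 min.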
GALK inhibitor: qHTS Assay for Inhibitors of Human Galactokinase (GALK); P51570; Purified GALK, Kinase-Glo residual ATP luminescence; Potency, µM (series often up to 57.5 µM), for the others: at the top dose activity change, negative = inhibition, actives largely listed as inhibitors; 0.007% of 270,000 active; AID 1868, 2009; also: potency is read from the fitted curve at half-maximal effect
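The enzyme phosphorylates galactose (100 uM) using ATP (35 uM); inhibition is detected as higher residual ATP, quantified by bioluminescence after 1 h reaction at room temperature, pH 8.0.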
RORg inh: qHTS for inhibitors of ROR gamma transcriptional activity; Potency, µM (titrated, usually from 53.6 µM), for inactives: at the highest dose activity change, negative = inhibition, usual class: inhibitors; Nuclear receptor ROR-gamma (Mus musculus), P51450; AID 2551, 2010; Drosophila S2 Gal4-RORgamma UAS-luciferase reporter, 20 h; 5.4% of 310,000 active; also: potency is read from the fitted curve at half-maximal effect; nearly all actives have a fitted effect of over 60% in size
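Compounds are pin-transferred onto Drosophila Schneider cells expressing a copper-inducible Gal4–ROR gamma transactivation domain fusion. After 1 hr, copper sulfate is added to 700 uM final; luciferase is read 20 hr later.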
* marks the source's active call; other numbers are inactive results; ? = inconclusive; · = no result given; [ ] = dose if it differs, or a comment. Unless noted, calls follow the shape of the dose curve; as a rule, active = well fitted curve in the direction sought with a large enough effect; inconclusive = small, poorly fitted or top-dose-only effect, or another doubt; inactive = no such curve, though single readings can be large; an effect the other way counts as inactive or inconclusive. % is scaled to controls: 0 for no effect and ±100 for the full control effect.

SMILES	VP16 counter	Coupling enz	TrxR1 substrate	TrxR1 inh	GALK inhibitor	RORg inh
CCCc1cc(C(=O)N/N=C/c2cccn2C)cs1	22µM*	·	4%[57.1 µM]	6%[57.1 µM]	-2%	11µM*
Cc1cc(CN(C)C(=O)c2cc(COc3ccc4ncccc4c3)on2)on1	3.2µM*	-2	9%	4%	0%	7.9µM*
CC(=O)c1coc2c1cc(O)c1ccccc12	23%	-33*	5%	9%	5%	0%
O=C1/C(=C/c2cccnc2)SC(=S)N1N1CCOCC1	-14%	5	-10%	?	1%	-43%
COCCCN(C(=S)Nc1cc(Cl)cc(Cl)c1)C(C)c1ccccn1 (stereo not drawn)	?	-1	6%	3%	-3%	7.1µM*
CCOc1ccc(-n2c(=O)c3c4c(sc3n(CC(=O)NCC3CCCO3)c2=O)CCC4)cc1 (stereo not drawn)	12%	2	1%	10%	2%	0%
N#CC1=C(N)SC(N)=C(C#N)C1c1ccc(C(F)(F)F)cc1	-4%	-24	·	·	2%	8%
COc1ccc(-c2cc(C(=O)Nc3ccc4c(c3)OCO4)no2)cc1OC	1%	-2	4%[57.1 µM]	7%[57.1 µM]	5%	-28%
Cc1nn(Cc2noc(C(=O)NCCCn3ccnc3)n2)c(C)c1Br	-3%	1	6%	20%	1%	4%
Cc1cc(NCc2ccccn2)n2nc(C)c(-c3ccccc3)c2n1	0.32µM*	0	0%	-1%	-2%	0.71µM*
O=C1N/C(=N\N=C\c2cccs2)SC1Cc1ccc(Cl)cc1 (stereo not drawn)	0.63µM*	2	-15%	-11%	-2%	1.1µM*
CS(=O)(=O)c1ncc(Cl)c(C(=O)Nc2ccc(OC(F)F)cc2)n1	1.3µM*	5	-13%	40µM*	4%	3.5µM*
Cc1ccc(CN(C)C(=O)c2ccccc2NC(=O)c2ccccc2)o1	·	·	-2%	28µM*	·	·
Cc1nn2c(N3CCN(C)CC3)c3c(nc2c1-c1ccccc1)CCCC3	3%	0	-1%	-11%	1%	-10%
Cc1nn(-c2ccccc2)c2sc(C(=O)NCCN3CCOCC3)cc12	-11%	1	40%[57.1 µM]	-6%[57.1 µM]	-2%	-11%
Cc1c(OCC(=O)N2CCC(C(N)=O)CC2)ccc2c3c(c(=O)oc12)CCC3	0%	2	54%	-7%	·	-4%
CC(=O)N1N=C2c3ccccc3CCC2C1c1ccc(F)cc1 (stereo not drawn)	4%	6	3%[57.1 µM]	25%	-2%	22%
Cc1cccc(CSc2nnc(-c3ccco3)o2)c1	?	-1	3%	14%	3%	1%
Cc1cccc(NC(=S)NC(=O)/C=C/c2ccco2)c1	?	-3	4%	22µM*	-1%	4.5µM*
COc1cccc(-c2nnc(Nc3nc4c(F)cccc4s3)o2)c1	3.5µM*	-1	41%	32%	-17%	?
CCOc1ccc(NC(=S)NC(=O)/C=C/c2ccc(OC)c(OC)c2)c([N+](=O)[O-])c1	2.5µM*	·	5%[57.1 µM]	11%[57.1 µM]	0%	1.1µM*
CC(/C=N/n1c(-c2ccco2)n[nH]c1=S)=C\c1ccco1	?	0	-15%	?	1%	?
Cc1cc(N2CCOCC2)nc2ccc(NC(=O)CCC(=O)N3CCC(C)CC3)cc12	0%	-33*	136%	-19%	1%	0%
COC(=O)[C@@H]1CC[C@H](C)[C@@H](c2ccc(C)cc2)N1C(=O)c1ccc(/C=N/OC[C@@H](O)COCc2ccco2)cc1	-16%	-1	·	·	·	?
CSc1ncccc1C(=O)Nc1nccs1	-16%	-1	2%	7%	-3%	10µM*
O=C(c1ccc(Cl)cc1[N+](=O)[O-])N1CCN(c2ccccn2)CC1	1%	1	4%	18%	1%	1%
Cn1cc(Cl)c(-c2n[nH]c(=S)n2-c2ccccc2)n1	-6%	0	-5%	-22%	·	-40%
